Read-out in assay [1]: C-C motif chemokine 2 (Homo sapiens) (UniProt P13500)
The experiment in a line: BSK_KF3CT_MCP1: BioMAP Diversity Plus: KF3CT Assay for Monocyte Chemoattractant Protein 1 (MCP1/CCL2) Biomarker Activity (AID 2283073). The conditions noted are these: primary human keratinocytes with fibroblasts; actives raise or lower the signal. The essentials: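 KF3CT skin co-culture (keratinocytes/foreskin fibroblasts), 24 h post-dose; MCP-1 by ELISA; gain/loss of signal fit bidirectionally vs DMSO baseline.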

Read-out in assay [2]: urokinase plasminogen activator (uPA), PLAU (gene 5328)
The experiment in a line: BSK_KF3CT_uPA: BioMAP Diversity Plus: KF3CT Assay for urokinase plasminogen activator (uPA) Biomarker Activity (AID 2283075). The conditions noted are these: primary human keratinocytes with fibroblasts; actives raise or lower the signal. The essentials:
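Human keratinocyte plus foreskin fibroblast primary co-culture exposed to chemical for 24 h. uPA levels were quantified by ELISA, and activity was fitted bidirectionally against a DMSO negative-control baseline.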

Read-out in assay [3]: CD40, CD40 (gene 958)
The experiment in a line: BSK_LPS_CD40: BioMAP Diversity Plus: LPS Assay for CD40 Biomarker Activity (AID 2283076). The conditions noted are these: primary human HUVEC with PBMC; actives raise or lower the signal. Summed up:
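ELISA readout of CD40 in HUVEC/PBMC co-culture (BSK_LPS system), 24 h post-dosing; bidirectional curve fit, DMSO baseline; parallel SRB total-protein staining for cytotoxicity.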

Read-out in assay [4]: E-selectin (Homo sapiens) (UniProt P16581)
The experiment in a line: BSK_LPS_Eselectin: BioMAP Diversity Plus: LPS Assay for Eselectin Biomarker Activity (AID 2283077). The following applies: primary human HUVEC with PBMC; actives raise or lower the signal. Summed up:
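ELISA readout of E-selectin, 24 h post-dose, HUVEC + PBMC co-culture (LPS system). Gain or loss of signal vs DMSO baseline, bidirectional fit.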

Read-out in assay [5]: Interleukin-8 (IL8), CXCL8 (gene 3576)
Nature of the assay: BSK_LPS_IL8: BioMAP Diversity Plus: LPS Assay for Interleukin-8 (IL8) Biomarker Activity (AID 2283078). The following applies: primary human HUVEC with PBMC; actives raise or lower the signal. Summed up: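 HUVEC + PBMC co-culture, LPS-activated; test chemicals dosed, IL-8 read by ELISA at 24 h. Bidirectional curve fit vs DMSO baseline (gain or loss of signal).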

A short description of assay [6]: BSK_LPS_SRB: Viability Assessment in the BioMAP Diversity Plus: LPS Assay (AID 2283079).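 Also: total protein by sulforhodamine B absorbance as a cytotoxicity measure; measured one day after compound addition; fitted in both directions against DMSO so loss or gain of signal counts.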 The following applies: primary human HUVEC with PBMC. Summed up:
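HUVEC + PBMC co-culture, LPS-stimulated; compound 24 h. 10% TCA fix, 0.1% SRB stain, A560. Bidirectional fit vs DMSO.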

Read-out in assay [7]: Interleukin-1 alpha (IL1a), IL1A (gene 3552)
The experiment in a line: BSK_LPS_IL1a: BioMAP Diversity Plus: LPS Assay for Interleukin-1 alpha (IL1a) Biomarker Activity (AID 2283080). The conditions noted are these: primary human HUVEC with PBMC; actives raise or lower the signal. The essentials:
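HUVEC/PBMC co-culture, LPS system; 24 h after dosing; IL-1a by ELISA; gain or loss of signal fitted bidirectionally vs DMSO baseline.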

Read-out in assay [8]: Monocyte Chemoattractant Protein-1 (MCP1), CCL2 (gene 6347)
Nature of the assay: BSK_LPS_MCP1: BioMAP Diversity Plus: LPS Assay for Monocyte Chemoattractant Protein-1 (MCP1) Biomarker Activity (AID 2283081). The conditions noted are these: primary human HUVEC with PBMC; actives raise or lower the signal. Summed up:
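ELISA read-out of MCP-1 after 24 h chemical dosing of a human umbilical vein endothelial cell/peripheral blood mononuclear cell co-culture stimulated with LPS. Gain or loss of signal fitted relative to DMSO controls.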

Assay [9] can be described thus: BSK_LPS_PGE2: BioMAP Diversity Plus: LPS Assay for Prostaglandin E2 (PGE2) Biomarker Activity (AID 2283082).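 As to AC50: secreted prostaglandin E2 measured by ELISA in LPS-stimulated co-culture.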 The conditions noted are these: primary human HUVEC with PBMC; actives raise or lower the signal. The essentials:
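HUVEC plus human PBMC co-culture stimulated with LPS; secreted PGE2 quantified by ELISA 24 h after chemical dosing. Activity fitted bidirectionally against DMSO baseline; parallel SRB staining (0.1% SRB after 10% TCA fixation, 560 nm) flags overt cytotoxicity.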

Read-out in assay [10]: Macrophage colony-stimulating factor (MCSF), CSF1 (gene 1435)
The experiment in a line: BSK_LPS_MCSF: BioMAP Diversity Plus: LPS Assay for Macrophage colony-stimulating factor (MCSF) Biomarker Activity (AID 2283083). The following applies: primary human HUVEC with PBMC; actives raise or lower the signal. The essentials: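 HUVEC + PBMC co-culture (human primary), 24 h post-dose; M-CSF by ELISA; gain/loss of signal fitted bidirectionally vs DMSO baseline.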

Read-out in assay [11]: Tissue Factor, F3 (gene 2152)
Nature of the assay: BSK_LPS_TissueFactor: BioMAP Diversity Plus: LPS Assay for Tissue Factor Biomarker Activity (AID 2283084). The following applies: primary human HUVEC with PBMC; actives raise or lower the signal. Summed up: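 HUVEC/PBMC co-culture, LPS-activated; CD142 ELISA read 24 h post-dose; bidirectional curve fit vs DMSO negative control.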

Read-out in assay [12]: Tumor necrosis factor (Homo sapiens) (UniProt P01375)
The experiment in a line: BSK_LPS_TNFa: BioMAP Diversity Plus: LPS Assay for Tumour Necrosis Factor alpha (TNFa) Biomarker Activity (AID 2283085). The following applies: primary human HUVEC with PBMC; actives raise or lower the signal. The essentials: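 Human umbilical vein endothelial cells co-cultured with PBMC and stimulated with LPS. TNFa was measured by ELISA 24 h after chemical dosing, fitted bidirectionally relative to DMSO.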

Read-out in assay [13]: Vascular cell adhesion molecule 1 (VCAM1), VCAM1 (gene 7412)
Nature of the assay: BSK_LPS_VCAM1: BioMAP Diversity Plus: LPS Assay for Vascular cell adhesion molecule 1 (VCAM1) Biomarker Activity (AID 2283086). The conditions noted are these: primary human HUVEC with PBMC; actives raise or lower the signal. The essentials:
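Human umbilical vein endothelial cells co-cultured with PBMC and stimulated with LPS; VCAM-1 measured by ELISA 24 h after dosing. Bidirectional curve fitting against DMSO baseline; cytotoxicity tracked in parallel by SRB total-protein staining.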

Read-out in another assay: CD38, CD38 (gene 952)
Nature of the assay: BSK_SAg_CD38: BioMAP Diversity Plus: SAg Assay for CD38 Biomarker Activity (AID 2283087). The conditions noted are these: primary human HUVEC with PBMC; actives raise or lower the signal. The essentials: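 Human HUVEC plus PBMC co-culture stimulated with superantigen; CD38 measured by ELISA 24 h after chemical dosing. Fluorescence read-out, bidirectional fit against DMSO; cytotoxicity tracked in parallel by SRB and Alamar Blue.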

Read-out in assay [14]: CD40, CD40 (gene 958)
Nature of the assay: BSK_SAg_CD40: BioMAP Diversity Plus: SAg Assay for CD40 Biomarker Activity (AID 2283088). The conditions noted are these: primary human HUVEC with PBMC; actives raise or lower the signal. Summed up: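 HUVEC/PBMC co-culture, 24 h post-dose; CD40 by ELISA, fluorescence intensity; bidirectional fit vs DMSO negative control.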

Read-out in another assay: CD69, CD69 (gene 969)
Nature of the assay: BSK_SAg_CD69: BioMAP Diversity Plus: SAg Assay for CD69 Biomarker Activity (AID 2283089).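 As to AC50: cell surface CD69 protein quantified by ELISA with fluorescence detection.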 The following applies: primary human HUVEC with PBMC; actives raise or lower the signal. The essentials: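 Values derive from bidirectional fitting relative to DMSO vehicle. Cells: umbilical vein endothelium plus peripheral blood mononuclear cells, treated 24 h before fluorescent ELISA for CD69.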

Read-out in assay [15]: Monocyte Chemoattractant Protein-1 (MCP1), CCL2 (gene 6347)
The experiment in a line: BSK_SAg_MCP1: BioMAP Diversity Plus: SAg Assay for Monocyte Chemoattractant Protein-1 (MCP1) Biomarker Activity (AID 2283090). The following applies: primary human HUVEC with PBMC; actives raise or lower the signal. Summed up:
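MCP-1 levels in the endothelial–PBMC SAg co-culture were quantified by ELISA at 24 h post-dosing; both increases and decreases versus DMSO scored. Cytotoxicity monitored by SRB total protein in parallel cultures.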

Read-out in assay [16]: E-selectin (Homo sapiens) (UniProt P16581)
Nature of the assay: BSK_SAg_Eselectin: BioMAP Diversity Plus: SAg Assay for Eselectin Biomarker Activity (AID 2283091). The conditions noted are these: primary human HUVEC with PBMC; actives raise or lower the signal. The essentials: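 E-selectin ELISA readout at 24 h post-dosing in human umbilical vein endothelial cell/PBMC co-culture; gain or loss of signal fitted relative to DMSO baseline.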

Read-out in assay [17]: Monokine induced gamma interferon (MIG), CXCL9 (gene 4283)
Nature of the assay: BSK_SAg_MIG: BioMAP Diversity Plus: SAg Assay for Monokine induced gamma interferon (MIG) Biomarker Activity (AID 2283092). The following applies: primary human HUVEC with PBMC; actives raise or lower the signal. Summed up:
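Values reflect bidirectional fitting of ELISA-measured MIG against DMSO vehicle, taken 24 h after dosing of a co-culture of human umbilical vein endothelial cells and peripheral blood mononuclear cells.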

Read-out in assay [18]: Matrix Metallopeptidase 9 (MMP9), MMP9 (gene 4318)
Nature of the assay: BSK_KF3CT_MMP9: BioMAP Diversity Plus: KF3CT Assay for Matrix Metallopeptidase 9 (MMP9) Biomarker Activity (AID 2283074). The conditions noted are these: primary human keratinocytes with fibroblasts; actives raise or lower the signal. The essentials: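 Keratinocyte plus foreskin fibroblast human primary skin co-culture was dosed with chemical and MMP-9 was quantified by ELISA 24 h later. Bidirectional curve fitting used DMSO as negative control and activity baseline.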

The structures appear in SMILES notation. The source made the active and inactive calls. The calls were made as follows: active = hit-call score of the fitted dose curve at least 0.9, where 1 is the maximum; inactive = score below 0.9.

Sequence of Tumor necrosis factor (Homo sapiens) (P01375 whole entry, looked up): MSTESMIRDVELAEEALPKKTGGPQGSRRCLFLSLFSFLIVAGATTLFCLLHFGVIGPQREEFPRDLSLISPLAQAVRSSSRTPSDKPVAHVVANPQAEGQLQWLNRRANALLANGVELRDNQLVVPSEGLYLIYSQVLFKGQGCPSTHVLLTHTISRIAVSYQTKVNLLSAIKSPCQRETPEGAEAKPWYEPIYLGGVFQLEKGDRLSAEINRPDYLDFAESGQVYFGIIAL
Sequence of E-selectin (Homo sapiens) (P16581 whole entry, looked up): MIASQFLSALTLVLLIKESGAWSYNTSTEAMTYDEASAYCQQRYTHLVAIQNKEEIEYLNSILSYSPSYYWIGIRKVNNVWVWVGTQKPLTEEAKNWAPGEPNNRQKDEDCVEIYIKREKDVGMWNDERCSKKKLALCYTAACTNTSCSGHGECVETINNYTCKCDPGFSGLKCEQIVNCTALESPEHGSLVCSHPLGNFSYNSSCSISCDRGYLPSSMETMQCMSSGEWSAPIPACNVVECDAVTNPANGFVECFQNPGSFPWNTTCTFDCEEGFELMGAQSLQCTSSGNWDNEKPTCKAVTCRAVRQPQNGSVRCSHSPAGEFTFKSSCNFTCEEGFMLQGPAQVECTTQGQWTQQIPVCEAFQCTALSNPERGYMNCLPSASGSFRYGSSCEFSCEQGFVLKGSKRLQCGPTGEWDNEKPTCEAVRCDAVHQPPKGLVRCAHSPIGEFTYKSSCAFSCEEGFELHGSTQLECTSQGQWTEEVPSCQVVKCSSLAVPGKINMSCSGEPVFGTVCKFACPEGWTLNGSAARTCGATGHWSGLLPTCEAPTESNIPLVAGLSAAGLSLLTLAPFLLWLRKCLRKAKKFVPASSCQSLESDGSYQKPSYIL

Turning to `O=[N+]([O-])c1cc(C(F)(F)F)ccc1Cl`, the outcome is “inactive” in assay [1]; “inactive” in [2]; “inactive” with CD40, CD40 (gene 958) [3]; “inactive” in [4]; “inactive” in assay [5]; “inactive” in [6]. Further, the outcome in assay [7], in assay [8], in assay [9], in assay [10], in [11] and in assay [12] was inactive. Besides, the outcome in [13] was “inactive”; with CD38, CD38 (gene 952), “inactive”; with CD40, CD40 (gene 958) [14] it was “inactive”; with CD69, CD69 (gene 969), “inactive”; in assay [15], “inactive”; in assay [16] it was “inactive”. In [17], the outcome was inactive.
With `CN(CCOc1ccc(CC2SC(=O)NC2=O)cc1)c1ccccn1` (stereo not drawn), the result in [1], in assay [4], in assay [5], in assay [6], in [7] and in [8] was inactive. Moreover, the outcome in [10], in [12], in assay [13] and in assay [17] was inactive. The AC50 was 0.016 µM (active) in assay [2]; 13 µM (active) with CD40, CD40 (gene 958) [3]; 0.121 µM (active) in [9]; 24.9 µM (active) in assay [11]; 20 µM (active) with CD38, CD38 (gene 952); 20 µM (active) with CD40, CD40 (gene 958) [14]. Also, the concentration at half-maximal activity (AC50) was 20 µM (active) with CD69, CD69 (gene 969); 20 µM (active) in assay [15]; 20 µM (active) in assay [16].
Regarding `CC(=O)Nc1ccccc1O`, the outcome in [1] was “inactive”; in assay [18], “inactive”; in assay [2], “inactive”; with CD40, CD40 (gene 958) [3] it was “inactive”; in assay [4] it was “inactive”; in assay [5], “inactive”. Also, the outcome in [6], in assay [7], in [8], in [9], in assay [10] and in [11] was inactive. Besides, the outcome is “inactive” in [12]; “inactive” in assay [13]; “inactive” with CD38, CD38 (gene 952); “inactive” with CD40, CD40 (gene 958) [14]; “inactive” in the assay with CD69, CD69 (gene 969); “inactive” in [15]. The outcome in [16] and in [17] was inactive.
